High-throughput results (PubChem)
Pf Dd2 inh = qHTS Primary assay for Inhibitors of Plasmodium falciparum Dd2 growth in vitro; P. falciparum Dd2 growth, SYBR Green, 72 h; Potency, µM (highest dose often 28.9 µM), usual class: inhibitors; 120,000 compounds, 4.3% hits; AID 1347417, 2020; active = well fitted inhibition curve with a large enough effect; also: nearly all actives have a fitted effect of over 65% in size
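Readout: SYBR Green fluorescence, 485 nm excitation, 535 nm emission, after ~16 h lysis at 37C. Before that, Dd2-infected red cells (2.5% hematocrit) grew 72 h with compound, 29 uM top final concentration.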
Hits are given with their value; – = inactive; [ ] = another dose, or the depositor's remark. The entries come from a sample that favours hits as a whole.

SMILES	Pf Dd2 inh
O=C1CC(c2ccccc2)N(Cc2ccncc2)CCCN(S(=O)(=O)c2cccc(F)c2)CCN1 (centres undefined)	0.501µM
Cc1ccc2nc(-c3ccc(O)cc3)c(Nc3ccc4c(c3)OCCO4)n2c1	–
c1ccc(CN2Cc3[nH]cnc3C[C@H]2c2nc(-c3ccncc3)no2)cc1	10µM
Cc1ccc(NC(=O)C(=O)NCC(c2cccnc2)N2CCN(Cc3ccccc3)CC2)cc1F (centres undefined)	8.9µM
CCCn1cc(CN2CCC(CO)(Cc3ccccc3Cl)CC2)c(C)n1	–
Cn1cc(CN(C(=O)C2CCC(=O)N(Cc3cccc(F)c3)C2)C2CC2)cn1 (centres undefined)	–
Cn1ncc(CN2CC[C@@H]3[C@@H](CCC(=O)N3CCCN)C2)c1C1CC1	–
CC1=C(C(=O)Nc2ccccc2)C(c2cc(C)ccc2C)N2C(CC(=O)N3CCCC3)=CSC2=N1 (centres undefined)	–
COCCNC(=O)c1cc(-c2ccc(OC)cc2)nc2onc(C3CCNC3)c12 (centres undefined)	–
COc1cc2c(cc1OC)C(CNC(=O)c1ccccc1)N(C(=O)Nc1ccccc1F)CC2 (centres undefined)	–
CC(C)C[C@H](CO)NC(=O)C[C@@H]1c2nc(NC(=O)C(C)(C)C)sc2C[C@@H]2[C@](C)(CO)[C@H](O)CC[C@]21C	8.91µM
Fc1ccc(C2Cn3nnc(-c4nc(-c5cccnc5)no4)c3CO2)cc1 (centres undefined)	–
CCC1Oc2ccc(NC(=O)c3c(F)cccc3F)cc2CN(Cc2ccc3c(c2)OCO3)C1=O (centres undefined)	–
CCn1cc(C(=O)N2CCN(c3ccccc3F)CC2)c(=O)c2cc(S(=O)(=O)N(C)C)ccc21	–
CN(C)c1cccc(NC(=O)Cc2c[nH]c3ncc(-c4cccnc4)cc23)c1	–
CC(C)CN[C@H]1[C@H](O)[C@@H](N2CCC(Cc3ccccc3)CC2)[C@@H]2OC[C@H]1O2	4µM
CC(C)N1C(=O)C2(CCCC2)C1C(=O)NCCCN1CCCC1 (centres undefined)	–
O=C(Nc1ccc(F)c(F)c1)c1cc(S(=O)(=O)N2CCc3ccccc32)ccc1F	–
CN1CCN(CCCNC(=O)Cn2c(-c3cccs3)cc3cc(Cl)ccc32)CC1	12.6µM
Cn1cccc1CN1CCCC(c2nn(-c3ccccc3)c(=O)[nH]2)C1 (centres undefined)	–
N#Cc1ccc(C(=O)N2CCc3n[nH]c(=O)n3CC2)cc1	–
Cc1ccc(C)c(Cn2c(C(C)NC(=O)c3ccccc3)nc3ccccc32)c1 (centres undefined)	–
COc1ccccc1NC(=O)Nc1cccc(-c2nnc3n2CCCC3)c1	–
COc1ccc(-c2noc([C@@H]3CCCN3C(=O)c3cc(Cl)ccc3OC)n2)cc1	–
Cc1ccc(C(=O)Nc2cc(-c3cn4cccnc4n3)ccc2C)cc1C	–
SMILES	Pf Dd2 inh
CCCN(CC1CCOC1)S(=O)(=O)c1ccc(C)cc1C (centres undefined)	–[5.79 µM]
O=C(CCn1cnnn1)N1CCCC(CCc2cccc(C(F)(F)F)c2)C1 (centres undefined)	–
O=C(NCC(c1cccnc1)N1CCN(Cc2ccccc2)CC1)C(=O)Nc1cccc(Cl)c1 (centres undefined)	4µM
CC(=O)N1CCC(Oc2ccc(Cl)cc2C(=O)N(C)CCN2CCOCC2)CC1	–
CC1CCN(S(=O)(=O)c2ccc3nc(NCc4ccc(N(C)C)cc4)ccc3c2)CC1	11µM
COCCNc1ccc2nnc(-c3cc(C#N)ccn3)n2n1	–
O=C(NCC1CC1)c1cn(C2CN(C(=O)Nc3ccccc3F)C2)nn1	–
CN(CC1CCCCC1)C1CCc2ccccc21 (centres undefined)	–
Cc1ccc(CCNC(=O)c2ccc(CSc3nc4ccncc4n3Cc3ccc(F)cc3)cc2)cc1	4.47µM
CC(=O)N1Cc2ccccc2CC2(CCN(CC3CCNCC3)C2)C1 (centres undefined)	–
CCN(CCO)C(=O)CC1C(=O)NCCN1Cc1cccnc1 (centres undefined)	–
COc1ccc([C@H]2C[C@@H](O)[C@@H](O)[C@@H]2NCc2cccc(C#N)c2)cc1	–
O=C(c1cccs1)N1CCC(O)(c2ccccc2)[C@H](N2CCCC2)C1 (some centres undefined)	1.4µM
O=c1c2cc(-c3ccccc3)nn2ccn1CC(O)c1ccccc1 (centres undefined)	–
O=C1CCC2(CCN(C(=O)c3cnccn3)CC2)CN1CC1CCCO1 (centres undefined)	–
CC(=O)NC1(C)CCN(Cc2ccc(-c3ccc4c(ccn4C)c3)cc2)C1 (centres undefined)	10µM
CC(C)(C)C(=O)Nc1nc2c(s1)C[C@@H]1[C@](C)(CO)[C@H](O)CC[C@@]1(C)[C@@H]2CC(=O)NC1CC1	–
COc1cc(CNCc2ccccc2C)ccc1OCC(O)CN1CCC(O)CC1 (centres undefined)	–
O=C(NC[C@H]1OC[C@@H](NCc2cnc[nH]2)[C@@H]1O)C1CCCC1	–
CC(=O)N1CCC(C(=O)N[C@H](Cc2ccccn2)C2CC(O)C2)CC1 (some centres undefined)	–
COc1ccc(OC)c(CNC(=O)c2cc3c(Cl)nc4ccccc4c3s2)c1	–
COc1cc2c(cc1OC)C(CNC(=O)c1cccs1)N(C(=O)Nc1ccccc1)CC2 (centres undefined)	8.9µM
CCn1cc2c3c(cccc31)CN(C(=O)CC(C)(C)C)CC2	–
CC(C)N1C[C@H](O)C[C@H]1c1nnc2n1CCN(C(=O)c1cccn1C)CC2	–
CCC(=O)N1CCN(c2nc3c(s2)CC(C(=O)NCc2cccc(OC)c2)CC3)CC1 (centres undefined)	–
SMILES	Pf Dd2 inh
O=C1CCN(S(=O)(=O)c2ccccc2)CCCN(C(=O)Cc2cccc(F)c2)CCN1	–
CNC(=O)c1nnn2cc(C)[nH]c(=O)c12	–
CCOc1ccc(C(=O)c2cn(CC(=O)Nc3cc(OC)ccc3OC)c3cc(OC)c(OC)cc3c2=O)cc1	–
Cc1cccc(C(=O)N2CC(C(=O)N(C)C)C3(CCOCC3)C2)c1 (centres undefined)	–
CC(=O)N1Cc2ccccc2CC2(CCCN2CC2CCCC2)C1 (centres undefined)	10µM
CN(CCc1ccccn1)[C@H]1[C@@H]2OC[C@@H](O2)[C@@H](NCc2ccc3c(c2)OCO3)[C@@H]1O	–
Cc1ccccc1C(=O)N1CCC(c2nn(C)c(=O)[nH]2)CC1	–
Cc1cccc(N2C(=O)CSC23C(=O)N(C)c2ccccc23)c1 (centres undefined)	–
O=C(C1CCCC1)N1CC2(CCN(C3COC3)C2)OCc2ccccc21 (centres undefined)	–
C[S+](=O)([O-])c1ccc(-c2cc(-c3cccnc3)c3cncn3c2)cc1	–
CN(C)CC(=O)N1C[C@@H]2C[C@H](C1)c1ccc(-c3ccccc3CN3CCOCC3)c(=O)n1C2	–
Cn1ccc(C(=O)NCc2nnc3n2C(C(=O)NCc2ccc(F)cc2)CC3)n1 (centres undefined)	–
Cc1cccc(C(=O)N2CCc3cc(CNC(=O)CSc4ccccc4)ccc32)c1	–
CN(C)C(=O)c1cccnc1OC1CCN(C(=O)Nc2ccc(Cl)cc2F)C1 (centres undefined)	–
CCNC(=O)N[C@H]1[C@H](O)[C@@H](N2CCOCC2)[C@@H]2OC[C@H]1O2	–
O=C(Nc1ccccc1)N1CC(n2cc(C(=O)N3CCOCC3)nn2)C1	–
O=[N+]([O-])c1cccc(-c2noc([C@@H]3C[C@@H](O)CN3CC3CCCCC3)n2)c1	–
Cc1ccccc1[C@H]1C[C@@H](O)[C@@H](O)[C@@H]1NC(=O)c1ccc(C(F)(F)F)cc1	–
COc1ccc2nc(C[C@@H]3C[C@@H](C(C)C)[C@H](CNC(=O)COCC(=O)O)C=C3C)[nH]c2c1	–
O=C(Nc1ccc(F)cc1)c1cc2cccnn2n1	–
O=C1CCCCCN1CCC(=O)N1CCOC(CCCc2ccccc2)C1 (centres undefined)	–
COCCNC(=O)[C@@H]1C[C@H](Oc2ccccc2)CN1C(=O)Nc1ccc2c(c1)OCCO2	–
